Screening data deposited in PubChem BioAssay by National Center for Advancing Translational Sciences (NCATS).
gsp antagonist: gsp mutant antagonism. gsp-mutant cells, cAMP HTRF, 30 min. Potency, µM (titrated, usually from 76.9 µM), for inactives: at the highest dose activity change, negative = inhibition, most hits filed as inhibitors. actives 0.4% (n = 340,000); calls by dose curve; cell line not stated here;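 further: intracellular cAMP measured with PDE inhibitor Ro 20-1724 present during compound exposure; potency means the concentration at half of the fitted maximal effect; on the % scale 0 is the no-effect control and ±100 the full control effect; nearly all actives have a fitted effect of over 65% in size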
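Cells in G418 medium, seeded 16-24 h, 37C; buffer exchange to DPBS + 1 mM CaCl2, 0.5 mM MgCl2, 0.05% BSA; cpds in DMSO + […] (300 uM stock), 30 min 37C; HTRF cAMP detection.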
gsp agonist: gsp mutant agonism; gsp mutant cells, cAMP HTRF, 30 min; Potency, µM (titrated, usually from 76.9 µM), for the others: at the top dose activation (cAMP increase), usual class: activators; actives 0.13% (n = 340,000); active means well fitted activation curve with a large enough effect; inconclusive means small, poorly fitted or top-dose-only effect, or another doubt; inactive means no such curve, though single readings can be large or run the other way; cell line not stated here;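 further: phosphodiesterase inhibitor Ro 20-1724 added with compounds to block cAMP breakdown; potency means the concentration at half of the fitted maximal effect; nearly all actives have a fitted effect of over 60% in size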
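Cells stably selected in G418 were plated at 2000/well, grown 16-24 hr, then given compounds in DMSO with the PDE inhibitor […] (300 uM solution added) for 30 min at 37C; cAMP was read by HTRF.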
BRCA1 expr up: activators of BRCA1 expression; actives 1.1% (n = 380,000); MCF7-BRCA1-FFLuc reporter, luminescence, 48 h; response scale: scaled: vehicle 0%, 10 µM genistein 100%; AID 624202; Potency, µM (titrated, usually from 46.1 µM), inactives show top-dose activation, actives largely listed as activators; further: potency means the concentration at half of the fitted maximal effect; nearly all actives have a fitted effect of over 80% in size
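Luminescence from a BRCA1-driven firefly luciferase in MCF7 cells was read after 48 h compound exposure at 37 C. Data normalized against DMSO and a 10microM genistein activation control, then curve-fitted across the titration.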
IL-2 act: IL-2 activation; IL-2 activation reporter assay, cell-based qHTS; stimulated with anti-CD3/CD4/CD28 beads; in transgenic mouse T cells; activation, % (series mostly up to about 46 µM); actives 0.065% (n = 360,000); in the data active means activation above about 50%; inconclusive means mostly about 30% to 49%; further: 0% is about no effect
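First, unstimulated transgenic mouse T cells were exposed to compound for 60 min. Next, anti-CD3/anti-CD4-coated beads with anti-CD28 were added. Finally, after 18 h at 37 degrees C, EGFP and DsRed were imaged.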
mIDH1 inhibitor: blocks human mutant IDH1 R132H enzyme; Potency, µM (top dose mostly 76.6 µM), inactives show at the highest dose activity change, negative = inhibition, hits mostly inhibitors; actives 0.093% (n = 390,000); AID 602179; IDH1-R132H enzyme, NADPH consumption, diaphorase/resazurin fluorescence; O75874; further: potency means the concentration at half of the fitted maximal effect; on the % scale 0 is the no-effect control and ±100 the full control effect; nearly all actives have a fitted effect of over 65% in size
Target sequence (O75874 whole entry R132H, stated change not applied): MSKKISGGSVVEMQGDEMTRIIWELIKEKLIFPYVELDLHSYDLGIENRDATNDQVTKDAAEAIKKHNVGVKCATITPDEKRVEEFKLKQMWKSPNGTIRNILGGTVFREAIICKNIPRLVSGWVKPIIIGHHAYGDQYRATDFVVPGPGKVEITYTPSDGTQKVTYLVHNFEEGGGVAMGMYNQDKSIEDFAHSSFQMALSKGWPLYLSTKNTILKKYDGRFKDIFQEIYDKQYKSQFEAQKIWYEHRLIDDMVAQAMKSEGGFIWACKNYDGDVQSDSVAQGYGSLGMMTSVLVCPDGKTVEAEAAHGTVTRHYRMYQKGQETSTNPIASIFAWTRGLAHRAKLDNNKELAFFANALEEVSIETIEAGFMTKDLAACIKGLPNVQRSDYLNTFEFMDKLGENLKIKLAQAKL
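IDH1-R132H (0.5 ug/mL) preincubated 30 min with compound, then NADPH (0.016 mM) and alpha-KG (2 mM) added; 80 min at RT, pH 7.5. Remaining NADPH coupled via diaphorase/resazurin to fluorescence (540/590 nm); concentration-response curves normalized to no-enzyme control.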
Resorufin autofl: interferes with resorufin fluorescence in IDH1 counter-screen; shares compounds with mIDH1 inhibitor; Resorufin detection reagent fluorescence interference, cell-free; inhibition of signal, % at 51.2 µM; 750 tested, under 10 active; AID 623980;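 further: 0% = wells with normal resorufin and full inhibition = wells lacking resorufin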
IDH1 WT: wild-type IDH1 (human) inhibition counterscreen; Potency, µM (highest dose often 115 µM), for inactives: at the top dose activity change, negative = inhibition, hits mostly inhibitors; AID 623995; WT IDH1 enzyme, NADPH diaphorase/resazurin fluorescence; actives 9% (n = 750); shares compounds with mIDH1 inhibitor;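 further: potency means the concentration at half of the fitted maximal effect; 0% = full WT IDH1 enzyme control and full inhibition = no enzyme wells; nearly all actives have a fitted effect of over 55% in size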
Target sequence (O75874 whole entry, looked up): as the sequence (O75874 whole entry R132H, stated change not applied) above, with H132R counted along it
mIDH1 confirm: inhibits human mutant IDH1 enzyme in cherrypick confirmation; actives 83% (n = 750); Potency, µM (highest dose often 76.6 µM), for inactives: top-dose activity change, negative = inhibition, usual class: inhibitors; AID 624002; IDH1 R132H enzyme, NADPH diaphorase/resazurin fluorescence; shares compounds with mIDH1 inhibitor; further: potency means the concentration at half of the fitted maximal effect; nearly all actives have a fitted effect of over 50% in size
Starred values were filed as active, the others as inactive; i = inactive; ? = inconclusive; / = no result given; [ ] = dose if it differs, or a comment. Sampled rows, rich in hits. Any-hit rate of the full collection: about 1.5%. Unless noted, the call rests on the fitted dose curve; in most records, active means well fitted curve in the direction sought with a large enough effect; inconclusive means small, poorly fitted or top-dose-only effect, or another doubt; inactive means no such curve, though single readings can be large; an effect the other way counts as inactive or inconclusive.

SMILES	gsp antagonist	gsp agonist	BRCA1 expr up	IL-2 act	mIDH1 inhibitor	Resorufin autofl	IDH1 WT	mIDH1 confirm
O=c1c2ccccc2nc(/C=C/c2cccnc2)n1CCc1ccccc1	-24%	-5%[15.4 µM]	-27%	-2	52µM*	2	-25%	45µM*
COCCCNC(=O)CCCn1c(=O)c2ccccc2n(CC(=O)Nc2ccc(C)cc2Cl)c1=O	/	/	0%	/	1%	/	/	/
CC(C)C[C@@H](C)C(=O)N(Cc1ccccc1)c1ccccc1	-2%	/	-14%	0	12%	/	/	/
O=S(=O)(Nc1ccc(S(=O)(=O)Nc2nccs2)cc1)c1ccc(Br)cc1	12%	-42%	2%	0	?	2	8%	40µM*
COc1cc(C2C3CN(C)CC=C3C(C#N)=C(N)C2(C#N)C#N)ccc1OC(C)C (configuration not stated)	-11%	14%	-18%	-3	?	1	15%	-7%
CCN(C(=O)CSc1nc(C)nc2sc(C)c(C)c12)c1ccc(F)cc1	-5%	?	-9%	0	-11%	/	/	/
CCn1c2ccccc2c2cc(C3C(C#N)=C(N)Oc4n[nH]c(COC)c43)ccc21 (configuration not stated)	-3%	-15%	-100%	-2	52µM*	4	-4%	20µM*
O=C(NC(=O)c1ccc(C(F)(F)F)cc1)Nc1ccc(-c2cnco2)cc1	3%	7%[15.4 µM]	11%	3	2%	/	/	/
c1ccc(C2=Nn3c(nnc3-c3cc(-c4ccccc4)n[nH]3)SC2)cc1	-12%	-2%	-79%	0	?	-13	?	20µM*
Cc1ccc2c(c1)Oc1ccc([N+](=O)[O-])cc1C(=O)N2	1%	12%	-63%	2	10%	/	/	/
O=C(O)CCc1ccc2ccccc2c1	/	/	0%	/	/	/	/	/
Cn1c(C(=O)NCCc2ccccc2)cc2cc(S(=O)(=O)N3CCCCC3)ccc21	/	/	/	/	-11%	/	/	/
Cc1ccc(C(C(=O)NC2CCCCC2)N(Cc2ccco2)C(=O)C2COc3ccccc3O2)o1 (configuration not stated)	-7%	-25%	-61%	-3	?	0	-3%	13µM*
CCN(Cc1ccccc1)C(=O)Cn1c(=O)n(Cc2ccccc2)c(=O)c2c1c1cc(OC)ccc1n2C	/	/	/	/	-17%	/	/	/
CCOC(=O)CSC1=NC(=O)/C(=C/c2ccc(OC)cc2)S1	5%	?	-81%	-3	52µM*	2	?	45µM*
O=C(CCCC(=O)N(c1ccc2c(c1)OCCO2)C(C(=O)NC1CCCCC1)c1ccc(Cl)cc1)Nc1ccccn1 (configuration not stated)	2%	5%	-41%	2	?	-7	0%	13µM*
COc1ccccc1CCNC(=O)c1ccc(OC)c(OC2CCN(C(C)C)CC2)c1	22%	-5%[15.4 µM]	-31%	-1	-6%	/	/	/
Cc1ccsc1C1Nc2ccc3ncccc3c2C2=C1C(=O)CC(C)(C)C2 (configuration not stated)	0%	-7%	-91%	-2	?	-19	?	2.8µM*
CCCC1N=C2c3ccccc3N=C(SCC(=O)NCCc3ccc(Cl)cc3)N2C1=O (configuration not stated)	/	/	/	/	-15%	/	/	/
O=C(Nc1nc2ccccc2[nH]1)c1cc(F)cc(F)c1	-8%	5%	?	0	-1%	/	/	/
O=C(CSc1nnnn1-c1cccc(F)c1)NC1CCCCC1	-2%	-21%	-2%	-3	3%	/	/	/
O=C(Cn1cnc2c(NCc3ccccc3)ncnc21)NCc1ccccn1	5%	/	10%	0	-4%	/	/	/
CC(=O)c1ccc(NS(=O)(=O)c2cccc(S(=O)(=O)c3ccc(Cl)cc3)c2)cc1	/	/	/	/	?	7	-1%	45µM*
CN(C)Cc1c(C(=O)N/N=C/c2cccc(OCc3ccc(F)cc3)c2)nnn1-c1nonc1N	7%	14%[15.4 µM]	34%	-4	15%	/	/	/
CC(=O)Nc1ccc(C2=NNC(=Nc3cccc(S(=O)(=O)N(C)C)c3)SC2)cc1	-10%	-34%	-79%	0	41µM*	/	/	/
SMILES	gsp antagonist	gsp agonist	BRCA1 expr up	IL-2 act	mIDH1 inhibitor	Resorufin autofl	IDH1 WT	mIDH1 confirm
COCCNC(=O)C(c1ccc(C)o1)N(C(=O)c1snc(C(N)=O)c1N)c1ccc(C)cc1 (configuration not stated)	-18%	-39%	-17%	1	-9%	/	/	/
CCOC(=O)C1=CCC(c2ccccc2)N(S(=O)(=O)c2ccccc2C)C1 (configuration not stated)	/	/	16%	-1	/	/	/	/
CCC(=O)C1=C(c2ccc(Cl)cc2)N(C(=O)CC)n2c(C)nnc2S1	/	/	/	/	45µM*	-13	299%	14µM*
COc1ccc(OCCNC(=O)C(Cc2c[nH]c3ccccc23)NC(C)=O)cc1 (configuration not stated)	4%	10µM*	0%	0	3%	/	/	/
CC1=C(C(=O)Nc2ccc(C(=O)NCCCN3CCCCC3C)cc2)SCCO1 (configuration not stated)	/	8%	3%	3	16%	/	/	/
O=C(NC1CCCCC1)C(c1cccs1)N(C(=O)c1ccco1)c1ccc2c(c1)OCCO2 (configuration not stated)	-21%	9%	-1%	-1	?	-1	-20%	?
